For some of these results: Measured potencies and affinities stand elsewhere.
How the values were obtained:
Design in all cases: scale not given: direction of the effect not stated beside the values
[1] = target: Protein translocase subunit SecA (Escherichia coli (strain K12)) (UniProt P10408); test: Assay to Identify E. coli SecA ATPase Inhibitors; assay type: functional; conditions: 30 µM
[2] = target: T1, Ubiquitin-activating enzyme e1, putative (Leishmania donovani (strain BPK282A1)) (UniProt E9BSI1); test: Leishmania donovani Ubiquitin Activating Enzyme (LdE1); assay type: functional; conditions: 30 µM
T1 sequence (whole entry): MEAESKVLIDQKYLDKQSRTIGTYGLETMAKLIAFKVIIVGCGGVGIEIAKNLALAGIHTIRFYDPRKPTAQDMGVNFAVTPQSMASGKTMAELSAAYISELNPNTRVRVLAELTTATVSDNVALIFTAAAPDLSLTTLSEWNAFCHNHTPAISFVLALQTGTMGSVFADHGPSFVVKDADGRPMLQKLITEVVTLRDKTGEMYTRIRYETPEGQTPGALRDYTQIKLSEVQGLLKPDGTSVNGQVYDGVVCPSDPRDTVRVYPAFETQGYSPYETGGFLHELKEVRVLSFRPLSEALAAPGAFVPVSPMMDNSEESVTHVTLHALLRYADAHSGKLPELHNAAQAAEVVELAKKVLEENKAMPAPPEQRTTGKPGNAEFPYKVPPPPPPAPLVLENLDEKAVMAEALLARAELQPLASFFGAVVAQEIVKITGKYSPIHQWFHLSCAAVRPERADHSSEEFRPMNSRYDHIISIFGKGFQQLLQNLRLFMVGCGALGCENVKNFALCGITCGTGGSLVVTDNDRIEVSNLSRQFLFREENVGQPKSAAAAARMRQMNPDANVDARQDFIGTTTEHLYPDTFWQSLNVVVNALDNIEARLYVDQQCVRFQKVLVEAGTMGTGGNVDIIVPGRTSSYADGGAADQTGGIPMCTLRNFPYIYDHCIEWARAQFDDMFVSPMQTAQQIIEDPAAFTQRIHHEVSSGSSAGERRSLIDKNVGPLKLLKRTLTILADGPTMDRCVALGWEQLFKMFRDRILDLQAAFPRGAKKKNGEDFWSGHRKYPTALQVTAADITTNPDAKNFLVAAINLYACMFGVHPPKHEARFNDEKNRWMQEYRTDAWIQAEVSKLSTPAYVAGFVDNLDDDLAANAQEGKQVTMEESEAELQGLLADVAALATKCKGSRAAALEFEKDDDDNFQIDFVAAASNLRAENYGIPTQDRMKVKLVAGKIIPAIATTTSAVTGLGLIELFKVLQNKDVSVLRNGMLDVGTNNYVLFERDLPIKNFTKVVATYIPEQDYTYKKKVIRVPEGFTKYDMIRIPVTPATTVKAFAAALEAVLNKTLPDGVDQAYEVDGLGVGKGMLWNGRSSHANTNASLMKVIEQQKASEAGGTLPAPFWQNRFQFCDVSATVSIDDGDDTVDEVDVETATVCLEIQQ

[3] = target: AMP-activated protein kinase, AMPK (Homo sapiens) (UniProt P54646+O43741+P54619+Q9UGJ0+Q9Y478+Q13131+Q9UGI9); test: AMP-dependent Kinase enzyme assay. An in vitro enzyme assay that detects ADP turnover that is directly proportional to AMPK activity. This uses naive AMPK that is activated during the assay with MK-8722; assay type: functional; conditions: 30 µM
[4] = target: Sialic acid-binding Ig-like lectin 9 (Homo sapiens) (UniProt Q9Y336); test: Hs-Siglec9 ALPHAscreen SOP 20170721; conditions: 10 µM
Sequence of Sialic acid-binding Ig-like lectin 9 (Homo sapiens) (Q9Y336 whole entry): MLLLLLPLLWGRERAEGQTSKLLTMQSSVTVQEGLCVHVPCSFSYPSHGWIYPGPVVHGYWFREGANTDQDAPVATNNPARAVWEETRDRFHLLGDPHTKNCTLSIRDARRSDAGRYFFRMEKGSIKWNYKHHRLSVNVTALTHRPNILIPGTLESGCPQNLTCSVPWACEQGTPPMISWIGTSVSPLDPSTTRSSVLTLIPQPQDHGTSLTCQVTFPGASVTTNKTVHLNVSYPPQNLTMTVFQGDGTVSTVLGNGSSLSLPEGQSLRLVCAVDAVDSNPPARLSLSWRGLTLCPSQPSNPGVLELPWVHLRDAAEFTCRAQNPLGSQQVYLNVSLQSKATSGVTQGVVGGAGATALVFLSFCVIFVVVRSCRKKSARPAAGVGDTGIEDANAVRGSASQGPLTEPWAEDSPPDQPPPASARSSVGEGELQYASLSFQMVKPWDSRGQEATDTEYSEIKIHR

[5] = tested on: Trypanosoma cruzi; test: Trypanosoma cruzi phosphomannomutase and mannose-1-phosphate guanylyltransferase assay; assay type: functional; conditions: 10 µM
[6] = target: T2, Arginase-2, mitochondrial (Homo sapiens) (UniProt P78540); test: in vitro enzyme assay to detect the production of urea directly proportional to the activity of Arginase II; assay type: functional; conditions: 33.3 µM; also: in the data most compounds retested in dose-response had high values
T2 sequence (whole entry): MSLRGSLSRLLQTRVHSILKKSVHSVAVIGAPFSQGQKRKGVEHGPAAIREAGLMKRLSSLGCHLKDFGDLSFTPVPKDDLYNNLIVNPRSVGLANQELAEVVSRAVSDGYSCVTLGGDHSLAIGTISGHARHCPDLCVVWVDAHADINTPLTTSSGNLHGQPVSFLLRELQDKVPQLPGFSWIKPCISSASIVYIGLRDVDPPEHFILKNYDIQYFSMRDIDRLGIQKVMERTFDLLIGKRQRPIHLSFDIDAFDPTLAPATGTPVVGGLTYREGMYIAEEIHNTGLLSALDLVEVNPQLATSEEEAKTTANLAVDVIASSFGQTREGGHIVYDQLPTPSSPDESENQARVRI

[7] = target: T3, Proteasome subunit beta (Trypanosoma cruzi) (UniProt O96673); test: Trypanosoma cruzi proteasome chymotrypsin-like activity (TcProtChymo) assay.; also: in the data most compounds retested in dose-response had high values; assay type: functional; conditions: 9.37 µM
T3 sequence (whole entry): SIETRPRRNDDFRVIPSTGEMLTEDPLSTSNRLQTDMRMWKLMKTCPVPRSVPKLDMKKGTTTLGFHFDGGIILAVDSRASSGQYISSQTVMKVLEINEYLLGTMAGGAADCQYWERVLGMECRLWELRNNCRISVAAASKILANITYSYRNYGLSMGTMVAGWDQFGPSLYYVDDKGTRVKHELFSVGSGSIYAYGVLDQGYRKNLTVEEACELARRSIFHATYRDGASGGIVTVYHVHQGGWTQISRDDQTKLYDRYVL

[8] = organism: Homo sapiens; test: To identify inhibition of the IFN signalling (Jak-Stat) pathway via expression of an eGFP reporter gene under the control of an IFN-stimulated response element (ISRE) containing MxA promoter.; assay type: functional; conditions: 30 µM
[9] = target: T4, Tyrosyl-tRNA synthetase, putative (Trypanosoma cruzi (strain CL Brener)) (UniProt Q4DSP6); test: Trypanosoma cruzi tyrosyl tRNA synthetase (TcYRS) _High Tyrosine SOP; assay type: functional; conditions: 30 µM; also: in the data most compounds retested in dose-response had high values
T4 sequence (whole entry): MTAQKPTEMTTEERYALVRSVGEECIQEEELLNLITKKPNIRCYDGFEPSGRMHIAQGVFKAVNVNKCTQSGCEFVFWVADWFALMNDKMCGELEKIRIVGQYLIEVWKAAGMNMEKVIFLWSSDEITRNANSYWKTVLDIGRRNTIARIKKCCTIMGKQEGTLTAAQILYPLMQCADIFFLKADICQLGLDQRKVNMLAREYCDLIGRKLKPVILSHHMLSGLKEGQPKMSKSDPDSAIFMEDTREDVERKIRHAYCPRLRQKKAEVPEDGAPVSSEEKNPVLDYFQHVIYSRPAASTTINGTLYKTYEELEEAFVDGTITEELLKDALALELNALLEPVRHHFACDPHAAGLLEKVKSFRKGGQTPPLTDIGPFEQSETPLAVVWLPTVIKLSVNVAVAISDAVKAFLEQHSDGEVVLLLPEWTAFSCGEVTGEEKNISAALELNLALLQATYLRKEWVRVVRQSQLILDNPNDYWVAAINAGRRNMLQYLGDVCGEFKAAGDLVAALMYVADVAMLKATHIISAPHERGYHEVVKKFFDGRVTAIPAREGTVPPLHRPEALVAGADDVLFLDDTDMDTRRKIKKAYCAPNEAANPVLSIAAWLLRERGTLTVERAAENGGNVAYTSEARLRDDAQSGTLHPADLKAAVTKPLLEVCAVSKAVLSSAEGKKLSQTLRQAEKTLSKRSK

[10] = target: T4, Tyrosyl-tRNA synthetase, putative (Trypanosoma cruzi (strain CL Brener)); test: Trypanosoma cruzi tyrosyl tRNA synthetase (TcYRS) SOP; assay type: functional; conditions: 30 µM
[11] = target: Chromo domain-containing protein 1 (Saccharomyces cerevisiae (strain ATCC 204508 / S288c) (Baker's yeast)) (UniProt P32657); test: ScCHD-1 Enzyme Inhibition Assay; assay type: functional; conditions: 30 µM; also: in the data most compounds retested in dose-response had high values
Sequence of Chromo domain-containing protein 1 (Saccharomyces cerevisiae (strain ATCC 204508 / S288c) (Baker's yeast)) (P32657 whole entry, the tested form may be a part): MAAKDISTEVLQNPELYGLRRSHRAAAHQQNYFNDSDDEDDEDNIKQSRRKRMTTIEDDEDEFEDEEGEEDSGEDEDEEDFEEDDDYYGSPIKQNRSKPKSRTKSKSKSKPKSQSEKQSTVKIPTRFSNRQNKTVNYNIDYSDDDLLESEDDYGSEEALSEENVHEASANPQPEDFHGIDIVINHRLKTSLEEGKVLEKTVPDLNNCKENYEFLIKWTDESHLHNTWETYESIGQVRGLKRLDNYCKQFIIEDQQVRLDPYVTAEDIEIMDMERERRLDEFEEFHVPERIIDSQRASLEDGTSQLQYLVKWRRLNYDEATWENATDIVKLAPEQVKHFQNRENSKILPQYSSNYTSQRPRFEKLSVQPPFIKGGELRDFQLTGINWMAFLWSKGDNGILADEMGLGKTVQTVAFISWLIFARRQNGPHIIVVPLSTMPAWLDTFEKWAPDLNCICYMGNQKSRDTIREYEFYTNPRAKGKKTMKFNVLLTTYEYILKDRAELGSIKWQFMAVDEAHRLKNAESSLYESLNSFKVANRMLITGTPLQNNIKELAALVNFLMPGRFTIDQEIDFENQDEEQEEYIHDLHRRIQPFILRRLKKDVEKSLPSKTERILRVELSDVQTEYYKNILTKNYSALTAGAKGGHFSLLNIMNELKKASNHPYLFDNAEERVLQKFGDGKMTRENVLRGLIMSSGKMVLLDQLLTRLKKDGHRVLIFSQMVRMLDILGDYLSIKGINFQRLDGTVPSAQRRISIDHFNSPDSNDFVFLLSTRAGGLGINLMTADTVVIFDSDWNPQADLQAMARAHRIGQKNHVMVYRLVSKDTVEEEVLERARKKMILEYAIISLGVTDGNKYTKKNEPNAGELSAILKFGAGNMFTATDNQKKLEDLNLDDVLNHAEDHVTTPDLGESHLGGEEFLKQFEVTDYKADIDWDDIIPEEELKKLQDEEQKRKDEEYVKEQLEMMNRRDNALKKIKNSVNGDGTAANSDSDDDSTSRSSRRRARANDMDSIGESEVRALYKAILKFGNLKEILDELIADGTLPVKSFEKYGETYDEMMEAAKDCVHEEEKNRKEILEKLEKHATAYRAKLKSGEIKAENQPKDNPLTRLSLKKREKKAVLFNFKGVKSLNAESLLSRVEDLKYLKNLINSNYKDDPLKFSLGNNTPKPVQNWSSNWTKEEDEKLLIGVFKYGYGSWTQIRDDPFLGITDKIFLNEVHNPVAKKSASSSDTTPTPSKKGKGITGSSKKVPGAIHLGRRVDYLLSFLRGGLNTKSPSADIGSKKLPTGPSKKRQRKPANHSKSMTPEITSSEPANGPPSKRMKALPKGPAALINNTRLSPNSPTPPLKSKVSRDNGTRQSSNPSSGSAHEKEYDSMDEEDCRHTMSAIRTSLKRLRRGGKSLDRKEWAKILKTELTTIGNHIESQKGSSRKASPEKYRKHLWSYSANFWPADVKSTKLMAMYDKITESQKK

Sequence of Protein translocase subunit SecA (Escherichia coli (strain K12)) (P10408 whole entry): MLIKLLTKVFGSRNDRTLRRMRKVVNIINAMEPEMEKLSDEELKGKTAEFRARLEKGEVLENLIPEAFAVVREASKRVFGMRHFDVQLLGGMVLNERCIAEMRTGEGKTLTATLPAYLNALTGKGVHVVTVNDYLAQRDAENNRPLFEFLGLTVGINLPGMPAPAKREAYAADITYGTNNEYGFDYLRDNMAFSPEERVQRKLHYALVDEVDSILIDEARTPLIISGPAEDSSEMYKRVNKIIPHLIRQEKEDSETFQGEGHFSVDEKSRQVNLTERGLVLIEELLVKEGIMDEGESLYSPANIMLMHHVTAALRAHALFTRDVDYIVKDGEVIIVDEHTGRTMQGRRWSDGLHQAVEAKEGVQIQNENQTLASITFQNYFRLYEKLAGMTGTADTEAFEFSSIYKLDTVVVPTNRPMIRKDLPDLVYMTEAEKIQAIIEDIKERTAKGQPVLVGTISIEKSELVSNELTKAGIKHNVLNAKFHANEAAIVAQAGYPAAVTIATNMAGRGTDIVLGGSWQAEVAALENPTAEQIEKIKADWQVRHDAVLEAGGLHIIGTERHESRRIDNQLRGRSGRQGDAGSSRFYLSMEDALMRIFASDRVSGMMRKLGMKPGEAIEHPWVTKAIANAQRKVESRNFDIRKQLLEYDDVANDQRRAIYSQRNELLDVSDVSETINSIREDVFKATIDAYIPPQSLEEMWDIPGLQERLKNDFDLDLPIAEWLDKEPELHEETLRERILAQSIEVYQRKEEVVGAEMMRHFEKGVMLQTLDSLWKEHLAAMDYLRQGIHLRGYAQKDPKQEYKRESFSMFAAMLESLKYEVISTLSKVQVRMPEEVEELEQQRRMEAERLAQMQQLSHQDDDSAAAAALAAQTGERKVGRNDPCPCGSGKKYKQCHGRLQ

Structure (SMILES)	Percent Effect [1] [%]	Percent Effect [2] [%]	Percent Effect [3] [%]	Percent Effect [4] [%]	Percent Effect [5] [%]	Percent Effect [6] [%]	Percent Effect [7] [%]	Percent Effect [8] [%]	Percent Effect [9] [%]	Percent Effect [10] [%]	Percent Effect [11] [%]
CCc1n[nH]c(C2CN(C(=O)Cn3ccccc3=O)CCO2)n1 (stereo unspecified)	0.155	16.5	-10.9	-3.88	0.718	6.67	17.1	2.18	3.12	12.7	-24.2
CC(C)CN1Cc2c(C(=O)N(C)C)ncn2-c2ccccc2S1(=O)=O	-3.52	5.41	-2.12	-3.11	-2.83	0.319	11.6	-4.16	3.24	15.4	0.625
CS(=O)(=O)NCc1cn2c(n1)CN(C(=O)c1ccc[nH]1)CC2	-5.06	10.7	14.2	2.3	-1.97	0.233	5.2	2.29	7.45	14.1	-4.02
CCOc1ccnc(N2CCN(C(=O)c3cccnc3O)CC2)n1	-3.86	17.7	-4.02	2.97	0.283	4.56	4.5	2.56	15.3	26.6	-4.5
Cc1nc(CN2CCN(CC(=O)Nc3c(C)cccc3C)CC2)no1	-3.96	10.4	-0.791	-7.52	5.58	1.9	15	-5.46	7.62	18.8	-17.5
Cc1n[nH]c(C)c1C1COCCN1C(=O)Cc1cccc(F)c1 (stereo unspecified)	1.02	-2.74	2.69	0.561	-6.46	2.73	2.13	-1.33	-1.07	-2.5	-1.14
Cc1ccsc1-c1nnc(C2CCN(Cc3ccc(F)cc3)CC2)o1	-4.79	-9.46	14.3	4.24	7.31	-4.87	10.8	-11.7	3.23	3.9	-15.5
Cc1noc(C)c1-c1cccc(CC2CCN(C(=O)c3cc[nH]n3)C2)n1 (stereo unspecified)	-2.86	10.7	9.02	7.09	-2.95	-1.17	8.72	15.2	4.25	8.97	-0.89
CC1CCCN(CCNC(=O)c2cncnc2C(C)C)C1 (stereo unspecified)	-2.89	6.94	-1.93	-5.17	-4.96	0.442	8.25	-15.9	4.21	12.8	-3.15
CN(C)c1cc2c(nn1)CCN(C(=O)C1CCc3ccccc31)C2 (stereo unspecified)	-6.92	5.06	-21.4	3.81	-0.283	0.38	-1.06	15.8	-5.42	-8.86	-2.71
CCC1=N[C@@]2(CC[C@@H]3CN(Cc4ccc(Cl)cc4)C[C@@H]32)C(=O)N1C	-4.15	2.7	3.53	4.31	-0.0978	-13.1	16.4	14.7	0	2.56	2.84

Source: ChEMBL document CHEMBL3988442, “University of Dundee, Small-Polar-MMV Screening Library” (2021)
